Records with an inconclusive call do not appear. Unmarked numbers belong to inactive results. The source made the active and inactive calls. Calls follow the shape of the dose curve; as a rule, active = well fitted inhibition curve with a large enough effect; inconclusive = small, poorly fitted or top-dose-only effect; inactive = flat fitted curve, though single readings scatter.
target: Phospholipid hydroperoxide glutathione peroxidase GPX4 (Homo sapiens) (UniProt P36969); assay: Primary qHTS Assay for Inhibitors of Recombinant Selenoprotein Glutathione Peroxidase 4 (GPX4) (AID 1845192); settings: recombinant GPX4, GR-coupled NADPH fluorescence, 15 min; series mostly up to 50 µM; activity change, negative = inhibition: at the top concentration; also: nearly all actives have a fitted effect of over 65% in size
Procedure, shortened: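 NADPH consumption, followed by fluorescence at 340/450 nm between 0 and 15 min, reports GPX4 activity via coupled glutathione reductase (100 nM). Enzyme 200 nM was pre-exposed to compound 30 min; 0.5 mM cumene hydroperoxide and 1 mM GSH served as substrates.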
% is scaled to controls: 0 for no effect and ±100 for the full control effect; potency is read from the fitted curve at half-maximal effect.

Sequence of Phospholipid hydroperoxide glutathione peroxidase GPX4 (Homo sapiens) (P36969 whole entry, looked up): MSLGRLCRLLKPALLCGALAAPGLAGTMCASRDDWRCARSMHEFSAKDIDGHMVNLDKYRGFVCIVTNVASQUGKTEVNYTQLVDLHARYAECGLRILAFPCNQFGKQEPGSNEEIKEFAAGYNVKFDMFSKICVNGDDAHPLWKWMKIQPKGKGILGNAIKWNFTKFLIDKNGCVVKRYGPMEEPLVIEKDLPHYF

Row | Structure (SMILES) | activity change, negative = inhibition | Potency | outcome
1 | CO[C@H]1O[C@@H]2O[C@]3(C)CC[C@H]4[C@H](C)CC[C@@H]([C@H]1C)[C@@]24OO3 | 0.52% | – | –
2 | CC(Oc1ccc2[nH]nc(/C=C/c3cnn(CCO)c3)c2c1)c1c(Cl)cncc1Cl (stereo not drawn) | -12.6% | – | –
3 | CC(Nc1ncnc2nc[nH]c12)c1cc2cccc(Cl)c2c(=O)n1-c1ccccc1 (stereo not drawn) | -0.57% | – | –
4 | CCc1cnn2c(NCc3ccc[n+]([O-])c3)cc(N3CCCCC3CCO)nc12 (stereo not drawn) | 9.19% | – | –
5 | N#Cc1ccc(-c2cnc3[nH]cc(NC(=O)c4cccnc4)c3c2)cc1 | -11.9% | – | –
6 | COC(C(=O)N1Cc2[nH]nc(NC(=O)c3ccc(N4CCN(C)CC4)cc3)c2C1)c1ccccc1 (stereo not drawn) | 1.71% | – | –
7 | CC(=O)SCC(=O)c1ccc(NS(=O)(=O)c2ccc(OCCCN(C)C)cc2)nc1 | -16% | – | –
8 | OC1CCC(Nc2ncc3nc(Nc4c(F)cc(F)cc4F)n([C@H]4CCOC4)c3n2)CC1 (stereo partly drawn) | – | 20.2 µM (active) | –
9 | Nc1nc(-n2cc(C(=O)O)c(=O)c3cc(F)c(N4CC(O)C4)c(Cl)c32)c(F)cc1F | – | inactive | –
10 | CC(NC(=O)C(O)C(C)C)C(=O)NC1C(=O)N(C)CCc2ccccc21 (stereo not drawn) | – | – | inactive
11 | CC1(c2nc3c(C(N)=O)cccc3[nH]2)CCCN1 (stereo not drawn) | 4.53% | – | –
12 | O=[N+]([O-])c1cn2c(n1)OCC(OCc1ccc(OC(F)(F)F)cc1)C2 (stereo not drawn) | 1.7% | – | –
13 | CC(=O)OC1C(=O)C2(C)C(O)CC3OCC3(OC(C)=O)C2C(OC(=O)c2ccccc2)C2(O)CC(OC(=O)C(O)C(NC(=O)c3ccccc3)c3ccccc3)C(C)=C1C2(C)C (stereo not drawn) | -14.4% | – | –
14 | COc1ccc(CNC(=O)c2sc3nc(C)cc(C)c3c2N)cc1 | -6.61% | – | –
15 | O=C(Nc1ccc(S(=O)(=O)Nc2nccs2)cc1)C(c1ccccc1)c1ccccc1 | -15.1% | – | –
16 | COc1cccc2cc3c(c(O[C@@H]4O[C@H](CO[C@@H]5O[C@H](CO)[C@@H](O)[C@H](O)[C@H]5O)[C@@H](O)[C@H](O)[C@H]4O)c12)C(C)OC3=O (stereo partly drawn) | – | 9.88 µM (active) | –
17 | CS(=O)(=O)NCC1CCC(Nc2nc3c(s2)CCSc2ccccc2-3)CC1 (stereo not drawn) | 4.87% | – | –
18 | CC(NC(=O)CCc1nc2ccccc2c(=O)[nH]1)c1ccccc1 (stereo not drawn) | – | – | inactive
19 | CCC1=CC2CN(C1)Cc1c([nH]c3ccccc13)[C@@](C(=O)OC)(c1cc3c(cc1OC)N(C)[C@H]1[C@@](O)(C(=O)OC)[C@H](OC(C)=O)[C@]4(CC)C=CCN5CC[C@]31[C@@H]54)C2 (stereo partly drawn) | -3.33% [at 27.8 µM] | – | –
20 | Cc1cc(Nc2ccc(NC(=O)c3ccc(Nc4ccnc5ccccc45)cc3)cc2)nc(N)n1 | 1.43% | – | –
21 | CN(CCc1ccc(Nc2ncc(-c3cccnc3)s2)cc1)Cc1ccccc1 | -5.12% | – | –
22 | COC(=O)N[C@H](C(=O)N1[C@@H]2CC[C@@H](C2)[C@H]1c1nc2ccc(-c3ccc4c(c3)C(F)(F)c3cc(-c5cnc([C@@H]6CCC7(CC7)N6C(=O)[C@@H](NC(=O)OC)C(C)C)[nH]5)ccc3-4)cc2[nH]1)C(C)C | -27.6% [at 27.8 µM] | – | –
23 | O=C1OCC(c2ccccc2)=C1Cc1ccccc1 | -19.8% | – | –

Reference: PubChem BioAssay (NCATS)
